# Nrf2 activator: Nrf2 pathway activation; AREc32 ARE-luciferase reporter (MCF7-derived line), luminescence, 24 h; Potency, µM (top dose mostly 46.1 µM), for inactives: at the top dose activation, usual class: activators; hit rate 0.31% among 410,000; also: % of control where 0% means no effect; nearly all actives have a fitted effect of over 65% in size
#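 Nrf2 activation is followed as ARE-luciferase induction in the AREc32 line after one day of compound treatment; luminescence is read with Steady-Glo.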
# ATXN2 expr inh: inhibitors of ATXN2 expression. AID 1745845. HEK-293 ATXN2-luciferase reporter, luminescence, 24 h. hit rate 0.72% among 360,000. Potency, µM (highest dose often 57 µM), for the others: at the highest dose activity change, negative = inhibition, most hits filed as inhibitors; also: % is scaled to controls: 0 for no effect and ±100 for the full control effect; nearly all actives have a fitted effect of over 55% in size
#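 qHTS (up to 57 uM final) was run with 24 h compound exposure of reporter cells at 37 °C. Each well was multiplexed: SteadyGlo luminescence measured ATXN2-luciferase expression after a fluorogenic Gly-Phe-AFC viability readout (25 uM final).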
# Nrf2 block: inhibitors of Nrf2 signaling; A549 ARE-Fluc reporter, luciferase luminescence, 18-24 h; Potency, µM (top dose mostly 46 µM), for inactives: at the top dose activity change, negative = inhibition, actives largely listed as inhibitors; hit rate 2.1% among 360,000; AID 504444; also: % is scaled to controls: 0 for no effect and ±100 for the full control effect; nearly all actives have a fitted effect of over 60% in size
#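 Quantitative HTS in A549 cells stably bearing an antioxidant response element-firefly luciferase construct. Inhibition of Nrf2-driven transcription was scored by luminescence after 18-24 h of compound exposure at 37 °C.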
# S2 tox: viability counter-screen for ATXN expression inhibitors; S2 cells (HEK-293 line with an ATXN2-luciferase reporter) viability, CellTiter-Fluor protease fluorescence, 24 h; hit rate 0.49% among 400,000; Potency, µM (highest dose often 56.7 µM), actives largely listed as cytotoxic; also: nearly all actives have a fitted effect of over 40% in size
# A549 viability: kills or reduces viability of A549 cells in Nrf2 counter-screen; A549 ARE-Fluc cells, CellTiter-Fluor viability, 18-24 h; Potency, µM (series often up to 46 µM), inactives show at the top dose activity change, negative = cytotoxicity, most hits filed as inhibitors; hit rate 0.16% among 390,000; AID 504648; also: % is scaled to controls: 0 for no effect and ±100 for the full control effect
#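 A549 ARE_Fluc cells in 5% FBS OPTI-MEM were exposed to compounds in concentration-response for 18-24 h at 37 deg C. Viability was read by CellTiter-Fluor fluorescence (Ex 405/Em 525) after 30 min, before the luciferase read.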
# Numbers without * were called inactive; i = inactive; ? = inconclusive; · = no result given; [ ] = remark or other dose. Compounds with a hit are over-represented: about 2.9% of the library has one in this group of screens. Calls follow the shape of the dose curve; as a rule, active = well fitted curve in the direction sought with a large enough effect; inconclusive = small, poorly fitted or top-dose-only effect, or another doubt; inactive = no such curve, though single readings can be large; an effect the other way counts as inactive or inconclusive. Potency is read from the fitted curve at half-maximal effect.
SMILES,Nrf2 activator,ATXN2 expr inh,Nrf2 block,S2 tox,A549 viability
CCCCCc1ccc(OCCCC[n+]2cccc(C)c2)c(CCCCC)c1,-3%,10µM*,?,?,?
Clc1cnc(N/N=C/c2cccs2)c(Cl)c1,?,22%,?,i,-23%
O=C(CCl)N=c1sccn1Cc1cccc2ccccc12,-3%,0.03µM*,-18%,?,-3%
COc1ccc(CNC(=O)c2cc3c(=O)n(Cc4ccc(OC)cc4)ccc3nc2C)cc1,0%,?,?,?,-7%
CCc1ccc(-c2cc(C(=O)Nn3cnnc3)c3ccccc3n2)cc1,-2%,?,9.2µM*,i,2%
CNC(=O)COc1ccc(S(=O)(=O)Nc2ccc(OC)cc2)cc1,0%,-4%,-6%,i,0%
COc1ccc(NC(=O)c2ccco2)cc1NC(=O)C(C)(C)Oc1ccc(Cl)cc1,10%,?,21µM*,?,-23%
Cc1ccoc1C(=O)Nc1ccc2ccccc2c1,0%,?,?,i,1%
COc1ccc(OC)c(Nc2nc(NCc3ccco3)c3ccccc3n2)c1,-1%,32µM*,-37%,·,-18%
CCC(Sc1ccc(Cl)cc1)C(=O)Nc1nnc(-c2cccc([N+](=O)[O-])c2)s1 (stereo not drawn),13µM*,-21%,?,i,14%
CC(=O)N1CCN(c2ccc(NC(=O)c3ccc4c(c3)OCCO4)cc2Cl)CC1,3%,19%,?,i,-12%
CCOCCCNC(=S)N1CCN(c2nc(-c3ccccc3)cs2)CC1,0%,?,16µM*,i,-16%
Cc1cccc(N2CCN(C(=O)C3CCN(S(=O)(=O)N4CCOCC4)CC3)CC2)c1C,4%,·,21µM*,i,2%
COc1ccc(NC(=O)CCS(=O)(=O)c2nc(-c3cccs3)cc(C(F)(F)F)n2)cc1,-5%,·,-5%[9.27 µM],·,0%
COC(=O)Cn1c(CN2CCN(c3ccc(F)cc3)CC2)nc2c1c(=O)n(C)c(=O)n2C,-1%,-4%,18µM*,i,-5%
CCOc1ccc(/C=C/C(=O)c2cc(Br)ccc(=O)c2O)cc1,21%,-14%,16µM*,·,-29%
COc1ccc(NC(=O)/C(Cl)=C(/Cl)S(=O)Cc2ccccc2Cl)cn1 (stereo not drawn),-3%,0.84µM*,-135%,0.6µM*,15µM*
CC(C)C[C@H]1CN([C@@H](CC(C)C)CN2CCC[C@@H]2CN2C(=S)NC[C@@H]2Cc2ccc(O)cc2)C(=S)N1CC1CCCCC1,-1%,0%,·,32µM*,·
CN1CCN(C(=O)c2ccc(CSc3ccc(Cl)cc3)cc2)CC1,4%,-28%,?,?,-2%
Cc1ccc(NC(=S)NNc2ccc([N+](=O)[O-])cc2S(=O)(=O)Nc2ccccc2C(=O)O)cc1C,?,-7%,4%,32µM*,-10%
O=C(Nc1ccc(NC(=S)NC(=O)c2ccco2)cc1)c1ccccc1,3%,5%,12%,i,-1%
O=C(Nc1ccccc1N1CCOCC1)c1cnccn1,-1%,·,-7%,i,1%
Cc1ccc(Cn2c(SCc3ccc(C(=O)N4CCCCCC4)cc3)nc3ccncc32)cc1,0%,?,15µM*,?,-14%
Cc1ccc(C(=O)OCc2nc3ccsc3c(=O)[nH]2)o1,?,-6%,?,i,-3%
CS(=O)(=O)N(CC(=O)Nc1ccccc1C(=O)N1CCOCC1)c1ccc(Cl)cc1,0%,·,1%,i,3%
COC(=O)c1ccc(-c2ccc([C@H]3[C@H]4C=CC[C@@H](C)[C@@H]4C(=O)N3Cc3ccccc3)c(F)c2)cc1,4%,-9%,23µM*,i,-11%
N#Cc1cn(CCOc2ccccc2F)c2ccccc12,4%,31%,8%,i,9%
O=C(Cn1c(=O)n(CC2CCC(C(=O)NCCc3ccccc3)CC2)c(=O)c2ccccc21)Nc1cccc(F)c1 (stereo not drawn),0%,4%,-4%,i,3%
Cc1ccc(NC(=O)C2CCN(S(=O)(=O)c3ccc4c(c3)NC(=O)C(C)S4)CC2)c(Cl)c1 (stereo not drawn),4%,·,23µM*,i,-17%
